CHX counter – counter-screen for Shiga toxin inhibitors: cycloheximide protein synthesis inhibition; AID 2314; cell reporter, cycloheximide protein synthesis inhibition counterscreen; max response, %; actives 12% (n = 300,000); in the data active = max response mostly above about 13%, no sharp cut-off; inactive = mostly below about 14%; also: read at 38.3 µM for the half of the compounds with a filed dose; 0% is about no effect
Shiga toxin inh – inhibitors of Shiga toxin in Vero cells; actives 9.2% (n = 290,000); Vero cells, Shiga toxin protein synthesis inhibition reporter; inhibition, % at 38.7 µM; AID 2315; in the data active = inhibition mostly above about 28%, no sharp cut-off; inactive = mostly below about 43%; also: 0% is about no effect
HCMV antiviral – blocks human cytomegalovirus replication | HFF cells, HCMV-luciferase reporter, 72 h; hits give low values | activity change, negative = inhibition, % at 57.5 µM | actives 4.5% (n = 410,000) | AID 1259415; in the data active = activity change below about -60%; inconclusive = no clear call, values can overlap the other calls; inactive = above about -39%; also: % is scaled to controls: 0 for no effect and ±100 for the full control effect
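Compounds were evaluated in HFFs infected with an HCMV luciferase reporter virus (MOI 1 PFU/cell). Luciferase in lysates collected 72 h post infection served as the replication measure.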
Pf growth 96h – inhibits malaria parasite growth, 96 h | actives 6.9% (n = 320,000) | AID 504834 | P. falciparum luciferase reporter growth, 96 h | Potency, µM (highest dose often 28.7 µM), without a hit: top-dose activity change, negative = inhibition, hits mostly inhibitors; also: potency is read from the fitted curve at half-maximal effect; % is scaled to controls: 0 for no effect and ±100 for the full control effect
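Cell-based qHTS: luciferase-tagged P. falciparum in erythrocytes (2% hematocrit, 0.05% parasitemia final) incubated with compounds for 96 hours, 37 C, 5% CO2; luciferase detection reagent then added and luminescence measured.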
HCV inhibitor – inhibitors of hepatitis C virus infection | Huh7.5.1 HCVcc-Cre infection, luciferase reporter, 44 h | Potency, µM (highest dose often 41.8 µM), for the others: top-dose activity change, negative = inhibition, usual class: inhibitors | actives 3.4% (n = 340,000) | AID 651820; also: potency is read from the fitted curve at half-maximal effect; % is scaled to controls: 0 for no effect and ±100 for the full control effect
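Antiviral activity was scored by luciferase reporter output from cells infected with HCVcc-Cre (~0.5 moi) in presence of compound, 44 h infection period, cells seeded 1,000/well 4 h prior.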
Pf growth 48h – P. falciparum growth inhibition at 48 hours (one generation); P. falciparum luciferase growth in erythrocytes, 48 h; Potency, µM (titrated, usually from 28.7 µM), for inactives: at the top dose activity change, negative = inhibition, hits mostly inhibitors; actives 5.9% (n = 310,000); AID 504832; also: potency is read from the fitted curve at half-maximal effect; % is scaled to controls: 0 for no effect and ±100 for the full control effect
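Read-out is firefly luciferase luminescence from an integrated reporter in P. falciparum, so falling signal marks reduced parasite growth. Infected erythrocytes were at 2% hematocrit and 0.1% parasitemia (final) in Albumax-supplemented RPMI 1640.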
An asterisk follows results filed as active; ? = inconclusive; nt = not tested or not shown. Compounds with a hit are over-represented: about 21% of the library has one in this group of screens. Unless noted, calls follow the shape of the dose curve; as a rule, active = well fitted inhibition curve with a large enough effect; inconclusive = small, poorly fitted or top-dose-only effect, or another doubt; inactive = no such curve, though single readings can be large or run the other way.

SMILES	CHX counter	Shiga toxin inh	HCMV antiviral	Pf growth 96h	HCV inhibitor	Pf growth 48h
COc1ccc(-c2nn(-c3ccccc3)cc2C(=O)N2CCN(S(=O)(=O)c3cccc(F)c3)CC2)cc1	nt	nt	-9	?	?	10µM*
CSc1ccccc1NC(=O)COC(=O)c1ccc(-n2nc(C)cc2C)cc1	nt	nt	-107*	nt	-3%	nt
CC(C)(C)OC(=O)N1CCC(c2c(C(=O)NCC3CCN(C4CCCC4)C3)cnn2-c2cccc(Cl)c2)CC1 (centres undefined)	-8	-8	-34	-5%	?	?
Cc1cnc(C(=O)OCC(=O)N2CCN(S(=O)(=O)c3ccc(Cl)cc3)CC2)cn1	nt	nt	-27	8%	-2%	37%
O=C1c2ccccc2NC(c2cccc(F)c2)N1Cc1ccco1 (centres undefined)	2	13	-28	?	-7%	-18%
Cc1ccc(S(=O)(=O)N2CCOCC2)cc1NC(=O)COC(=O)CSc1ccc(Br)cc1C	-3	-4	-96*	-24%	10%	nt
CCCS(=O)(=O)N1CCN=C1SCc1ccc(F)cc1	2	4	0	-14%	8%	-15%
Cc1cccc(-c2cc3nc(C)cc(C)n3n2)c1	49*	75*	172	0%	10µM*	124%
CNC(=O)/C(C#N)=C/c1ccc(-c2nc3ccccc3s2)o1	43*	55*	-29	110%	-16%	92%
O=C(Nc1ccc(Br)cc1)NC1CCCCCCC1	44*	137*	-31	?	?	105%
CCOc1ccc(OCCC(=O)OCC(=O)NCc2ccc(Cl)cc2)cc1	nt	nt	-19	47%	18%	2%
O=C(OCC(=O)N1CCCC1)c1cc(Cl)ccc1[N+](=O)[O-]	-3	7	-32	25%	1%	-9%
CC1CCC(NC(=O)c2cccn2C)CC1 (centres undefined)	nt	nt	-4	nt	7%	nt
Cc1ccccc1C(=O)Nc1ccnn1C1CCN(Cc2cccnc2)CC1	-2	-5	-28	-4%	18%	-2%
CC(OC(=O)c1ccc(NS(=O)(=O)c2ccc3[nH]c(=O)[nH]c3c2)cc1)C(=O)Nc1ccc(Cl)cc1 (centres undefined)	5	20	6	0.59µM*	?	0.83µM*
COCCCNC(=O)c1csc([C@H]2C[C@H](O)[C@@H](CO)O2)n1	nt	nt	-100*	nt	nt	nt
COc1ccc(-c2cn3ccccc3n2)cc1	31*	46	22	-10%	5%	115%
CCn1cc2nc(SCC(=O)Nc3cc(OC)ccc3OC)n(Cc3ccc(Cl)cc3)c(=O)c2n1	nt	nt	3	nt	nt	nt
COC(=O)c1cc(COc2ccc3ccc(=O)oc3c2)c(C)o1	-1	-10	4	-1%	-24%	22%
CCOc1cc(N2CCOCC2)c(OCC)cc1NC(=O)Cc1ccc(OC)c(OC)c1	2	26	1	180%	?	9.3µM*
Cc1ccc(C(=O)NCC(c2ccco2)S(=O)(=O)c2ccc(Cl)cc2)cc1C (centres undefined)	nt	nt	-12	nt	nt	nt
CCOC(=O)C(Cc1ccccc1)NC(=O)CCc1c(C)nc2nc(C)nn2c1C (centres undefined)	-4	-16	10	7.4µM*	6%	6%
Cc1cccc(-n2ncc3c(NCCCO)ncnc32)c1	38*	42	120	225%	-10%	nt
CCCCC(CC)CNC(=O)CN(C)S(=O)(=O)c1cccc2nsnc12 (centres undefined)	10	53*	-25	1%	-7%	?
O=C(CCNC(=O)c1ccccc1)Nc1cccnc1	-3	14	24	2%	22%	14%
SMILES	CHX counter	Shiga toxin inh	HCMV antiviral	Pf growth 96h	HCV inhibitor	Pf growth 48h
O=C(O)c1cnc2ccccc2n1	-4	-16	30	11%	-5%	15%
CCN(CC)c1ccc2cc(C(=O)Nc3ccccn3)c(=O)oc2c1	79*	63*	83	-1%	8%	140%
CCCCC(=O)N1CCN(c2nc3ccc(F)cc3s2)CC1	12	35*	?	-18%	?	167%
Cc1cccc(C(=O)OCC(=O)N(C)CC(=O)Nc2ccc(Cl)c(C(F)(F)F)c2)c1	nt	nt	-7	?	?	?
Cn1c(=O)n(C/C=C/c2ccccc2)c(=O)c2c1nc1n2CCN1c1ccc(Cl)cc1	nt	nt	-21	nt	nt	nt
CCOC(=O)c1c(C)oc2nc(C)nc(NCC3CCN(Cc4ccc(C)cc4)CC3)c12	nt	nt	-3	nt	nt	nt
N#C/C(=C\c1ccc[nH]1)C(=O)Nc1ccccc1F	34*	74*	143	-29%	3%	30%
O=C(O[C@H]1CC[C@@]23CCCN2C(=O)CCC[C@H]3[C@H]1Cc1ccccc1)N1CCN(c2ccccc2)CC1	nt	nt	3	nt	nt	nt
Cc1[nH]n(-c2ccccc2)c(=O)c1C=Nc1cnc2ccccc2c1	-2	-18	-11	-11%	?	nt
COc1ccc(OC)c(NC(=O)c2ccc3c(c2)c(C)c(C)n3Cc2ccc(F)cc2)c1	nt	nt	0	nt	nt	nt
Cc1cccn2c(=O)c(/C=C(\C#N)c3nc4ccccc4s3)c(Oc3ccc(Br)cc3)nc12	nt	nt	-3	nt	nt	nt
Cc1ccc(Cl)cc1N(C)C(=O)c1cc2ccc3cccnc3c2[nH]1	nt	nt	-9	nt	nt	nt
CCCc1ccc2oc(C(=O)N(Cc3ccncc3)CC3CCCO3)c(C)c2c1 (centres undefined)	12*	20	-13	18%	?	9.3µM*
CCCCCc1ccc(-c2ccc(/C=C/C(=O)O)cc2)nc1	44*	55*	?	25%	16%	72%
CCN(CC)S(=O)(=O)c1cccc(-c2nnc(SCC(=O)c3ccc(Cl)s3)n2C)c1	2	-3	3	58%	-14%	13µM*
NC(N)=N/N=C/c1cn(-c2ccccc2)nc1-c1cccs1	15	10	-98*	0.52µM*	?	2.6µM*
C=CCN(CC=C)C(=S)NC(=O)Cc1cccc2ccccc12	4	7	-16	4.1µM*	-22%	?
Cn1c(C(=O)N2CCCc3ccccc32)cc2sccc21	26*	32	-12	nt	-20%	10%
CCCC(=O)Nc1nnc(SCC)s1	19*	38*	-14	-8%	33%	20%
CCOC(=O)c1ccc(NC(=O)c2cnc3c(-c4ccc(F)cc4)c(C)nn3c2C)cc1	nt	nt	18	nt	nt	nt
CC(C)(CN1CCc2ccccc2C1)NS(=O)(=O)c1ccc(Cl)cc1	-2	-8	-28	16%	?	-13%
CCOc1cc(N2CCOCC2)c(OCC)cc1NC(=O)COC(=O)c1cc2ccccc2cc1O	-2	3	32	0%	?	2%
O=C(NCCSCc1ccc(Cl)cc1)c1cccs1	9	-6	-5	10µM*	-8%	3.3µM*
Cc1cccc(/C=N/NC(=O)c2cc3c(s2)-c2ccccc2CC3)c1	11	23	23	16%	7%	?
Cc1c(C)c2c(OCC(=O)NC3CC3)cc3c(c2oc1=O)CCC(C)(C)O3	1	-3	-8	12µM*	-16%	?
COc1cc(C(=O)Nc2cccc(S(=O)(=O)N3CCCC3)c2)c([N+](=O)[O-])cc1OC	nt	nt	-7	-17%	?	-12%
